The list is not random: actives were taken first. Their share in the collection is about 3%.
SARS PLP yeast: qHTS of Yeast-based Assay for SARS-CoV PLP; Potency, µM (series often up to 32.9 µM), for the others: top-dose activity, positive = growth rescue, actives largely listed as activators; 330,000 tested, 0.19% active; AID 485353, 2010; S. cerevisiae expressing SARS-CoV PLpro, growth rescue; calls by dose curve; note: 0% is about no effect; nearly all actives have a fitted effect of over 55% in size
Sm TGR block: qHTS Assay for the Inhibitors of Schistosoma Mansoni Peroxiredoxins; purified TGR, DTNB reduction, TNB absorbance 405 nm; Potency, µM (doses to about 114 µM), without a hit: top-dose activity change, negative = inhibition, hits mostly inhibitors; 360,000 tested, 3% active; AID 485364, 2010; active = well fitted inhibition curve with a large enough effect; inconclusive = small, poorly fitted or top-dose-only effect; inactive = no such curve, though single readings can be large or run the other way; note: % is set by controls: 0 for no effect and ±100 for the full control effect; nearly all actives have a fitted effect of over 60% in size
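Kinetic colorimetric format: TGR-catalysed, NADPH-driven DTNB reduction monitored via TNB absorbance. Enzyme dispensed at 20 nM; compound exposure 15 min at room temperature before reaction start.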
Starred values were filed as active, the others as inactive; u = inconclusive; x = no result given. Potency is the fitted concentration of half-maximal effect.

SMILES | SARS PLP yeast | Sm TGR block
Cc1cc(O)c2c(C)c(CC(=O)N3CCCCC3)c(=O)oc2c1 | x | 7.6%
COc1ccc(C2C(=O)N(C3CCCCC3)CC(=O)N2Cc2ccco2)cc1 (centres undefined) | 3.6% | 31.6µM*
CCOC(=O)CSC1=NC(=O)/C(=C/c2ccc(OC)cc2)S1 | -83.7% | 6.31µM*
COc1ccc(NC(=O)COC(=O)Cc2ccccc2[N+](=O)[O-])cc1OC | 0.5% | -9.1%
Cc1ccc(NC(=O)c2ccccc2)cc1-n1cnnn1 | 17.0% | 20µM*
Fc1ccc(-c2noc3ncnc(NCCc4ccccc4)c23)cc1 | x | 1.0%
O=C(O)CCN1C(=O)/C(=C\c2ccc(-c3nc4ccccc4s3)o2)SC1=S | 4.9% | 50.1µM*
O=C(O)c1ccc(Cn2cnc3cccnc32)cc1 | -0.1% | 50.1µM*
O=S(=O)(c1ccc(Cl)cc1)c1ccc(Cl)cc1 | -4.0% | -11.1%
Cc1c(Cl)cccc1-n1ncc(C(=O)Nc2ccc(Br)cc2F)c1C1CCNCC1 | x | -9.8%
O=C(NC1CCCCC1)c1ccc(-c2cccc([N+](=O)[O-])c2)o1 | -13.0% | -13.2%
CN1C(=O)Cc2cc(S(=O)(=O)CCC(=O)Nc3ccccc3)ccc21 | x | 1.4%
CCOc1ccc(C2C(=O)N(C3CCCCCC3)CC(=O)N2Cc2ccccc2)cc1OC (centres undefined) | x | 5.9%
C#CCOCCOCCOCCNc1nc(N2CCN(C(=O)CCCCCCCCCCNC(=O)[C@H]([C@@H](C)CC)n3cc(CCCCCN)nn3)CC2)nc(N2CCN(C(=O)CCCCCCCCCCNC(=O)[C@H](CCCCN)n3cc(CCCC(=O)O)nn3)CC2)n1 | -0.8% | -4.2%
O=C(COc1cccc2cccnc12)Nc1nccs1 | 5.8% | 0.7%
Cc1cc(C)n2c(Nc3ccc4c(c3)OCCO4)c(-c3ccco3)nc2n1 | 3.6% | 41.7%
Cc1ccc(-n2c(-c3cc(-c4ccco4)[nH]n3)n[nH]c2=S)c(Br)c1 | 3.3% | -31.2%
O=C1Nc2ccccc2/C1=C/c1ccccc1F | -3.3% | -0.2%
O=C(NCCc1ccccc1)C1CCN(Cc2cc3ccccc3n2Cc2cccc(Cl)c2)CC1 | x | 2.9%
Cc1ccccc1NC(=O)CSc1nc(-c2ccc(F)cc2)nc2c1Cc1ccccc1O2 | x | 4.4%
O=C(N/N=C\C=C\c1ccco1)c1cncc(Br)c1 | -0.2% | 17.8µM*
COc1ccc(C2NN=C(c3c[nH]c4ccccc34)C2O)cc1 (centres undefined) | -1.1% | u
Cc1noc(C(=O)NCc2ccccc2)c1Cl | 2.6% | 4.6%
COCCn1c(C)cc(O)c(C(c2ccccc2)N2CCN(CCO)CC2)c1=O (centres undefined) | x | 3.55µM*
O=C1C2C3C=CC(CNS(=O)(=O)c4ccccc4)(O3)C2C(=O)N1c1ccc(Cl)cc1 (centres undefined) | -98.9% | 3.98µM*
SMILES | SARS PLP yeast | Sm TGR block
Cc1ccc(SCc2nc(-c3ccc(C(=O)NCC(C)c4ccccc4)cc3)oc2C)cc1 (centres undefined) | x | -10.7%
COc1ccc(C2=NNC(c3cc(Cl)cc4c3OCOC4)C2)c(O)c1 (centres undefined) | 0.3% | x
O=C(O)c1[nH]c2ccc(Cl)cc2c1CC(=O)N1CCN(c2ccccc2)CC1 | 0.5% | -8.1%
CCOC(=O)CNC(=O)Cn1nc(N2CCN(c3ccccc3)CC2)ccc1=O | x | -6.5%
CCC1Sc2ccc(S(=O)(=O)CCC(=O)Nc3ccccc3Cl)cc2NC1=O (centres undefined) | 3.0% | -18.5%
CCOC(=O)c1ccc(N2C(=O)C3C(C2=O)C(C(=O)c2ccc(Cl)cc2)N2CCCC32)cc1 (centres undefined) | -8.3% | 15.8µM*
O=C(CC1SC(N2CCOCC2)=NC1=O)Nc1ccccc1Cl (centres undefined) | 4.3% | 44.7µM*
O=C(CN1C(=O)c2cccnc2Oc2ccc(Cl)cc21)N1CCCCCC1 | -8.4% | 9.0%
CNC(=O)c1c(NC(=O)c2ccco2)sc2c1CCC2 | -4.1% | 31.6µM*
CSC(SC)=C(C#N)C(=O)c1ccccc1 | -0.2% | 11.2µM*
CC(/C=C/C=C/c1ccccc1)=N\NC(=O)c1cccnc1 | -3.1% | u
Nc1ccc(C(=O)OCc2ccncc2)cc1[N+](=O)[O-] | -3.2% | -13.9%
Cc1ccc(C)c(C(=O)COc2ccc(C)nc2[N+](=O)[O-])c1 | -5.2% | 11.2µM*
COc1ccc(C2C(O)C(c3c[nH]c4ccccc34)=NN2C(=O)CCl)cc1 (centres undefined) | 4.5% | 8.91µM*
O=C(Nc1cccc(S(=O)(=O)NC2=NCCC2)c1)c1ccc(=O)[nH]c1 | -9.2% | 5.62µM*
Cc1nc2ccc(S(=O)(=O)NC(C(=O)N3CCN(c4cccc(Cl)c4)CC3)C(C)C)cc2s1 (centres undefined) | x | -2.4%
COCCn1c(CN2CCN(C(c3ccccc3)c3ccccc3)CC2)nc2c1c(=O)n(C)c(=O)n2C | 1.6% | -13.6%

Source: PubChem (National Center for Advancing Translational Sciences (NCATS))
